Data as given in PubChem BioAssay (NCI).
Compounds without any hit were thinned out: in the full panel of roughly 83,000, 20% have a hit.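 Activity criterion: percent growth below 10, measured after cells in 96-well plates were exposed to a single compound concentration for 48 hours.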 Values without a mark were called inactive. Activity calls are given as the source filed them.

Assays:
Experiment in all cases: NCI-60 one-dose screen, 48 h (100 = growth as untreated, 0 = no growth, -100 = all killed)
Details in all cases: 10 µM unless noted
SK-MEL-2 melanoma = tested on: SK-MEL-2 melanoma
EKVX NSCLC = tested on: EKVX NSCLC
SN12C renal = tested on: SN12C renal
UO-31 renal = tested on: UO-31 renal
TK-10 renal = tested on: TK-10 renal
ACHN renal = tested on: ACHN renal
CAKI-1 renal = tested on: CAKI-1 renal
A498 renal = tested on: A498 renal
CCRF-CEM leukemia = tested on: CCRF-CEM leukemia
MOLT-4 leukemia = tested on: MOLT-4 leukemia
SR leukemia = tested on: SR leukemia
RPMI-8226 leukemia = tested on: RPMI-8226 leukemia
OVCAR-8 ovarian = tested on: OVCAR-8 ovarian
OVCAR-5 ovarian = tested on: OVCAR-5 ovarian
OVCAR-4 ovarian = tested on: OVCAR-4 ovarian
SK-OV-3 ovarian = tested on: SK-OV-3 ovarian
IGROV1 ovarian = tested on: IGROV1 ovarian
OVCAR-3 ovarian = tested on: OVCAR-3 ovarian
HS 578T breast = tested on: HS 578T breast
NCI/ADR-RES ovarian = tested on: NCI/ADR-RES ovarian

| SMILES | growth (SK-MEL-2 melanoma) | growth (EKVX NSCLC) | growth (SN12C renal) | growth (UO-31 renal) | growth (TK-10 renal) | growth (ACHN renal) | growth (CAKI-1 renal) | growth (A498 renal) | growth (CCRF-CEM leukemia) | growth (MOLT-4 leukemia) | growth (SR leukemia) | growth (RPMI-8226 leukemia) | growth (OVCAR-8 ovarian) | growth (OVCAR-5 ovarian) | growth (OVCAR-4 ovarian) | growth (SK-OV-3 ovarian) | growth (IGROV1 ovarian) | growth (OVCAR-3 ovarian) | growth (HS 578T breast) | growth (NCI/ADR-RES ovarian) |
| --- | --- | --- | --- | --- | --- | --- | --- | --- | --- | --- | --- | --- | --- | --- | --- | --- | --- | --- | --- | --- |
| O=C(CSc1nc2ccc([N+](=O)[O-])cc2[nH]1)Nc1ccc(Br)cc1 | 42.2% | 50% | 46.1% | 41% | 94.5% | 52.6% | 39.6% | 30.9% | 39.1% | 26.6% | 22.9% | 6.95% (active) | 52.5% | 85.7% | 34.4% | 44.7% | 63.8% | 39.3% | 78.7% | 59.3% |
| C=CCn1c(SCC(=O)Nc2ccc(C(=O)/C=C/c3ccc(OC)cc3)cc2)nnc1-c1ccccc1 | 82.4% | 88.4% | 89.2% | 69.4% | 98% | 92.5% | 93.1% | 97.3% | 84.5% | 61.1% | 85.3% | 5.8% (active) | 101% | 82.7% | 77.4% | 106% | 84.9% | 89.5% | 100% | 89.1% |
| N#Cc1c(-c2cccc([N+](=O)[O-])c2)cc(-c2ccc(Nc3nc(Nc4ccc(F)cc4)nc(Nc4ccc(F)cc4)n3)cc2)nc1N | 68.1% | 137% | 137% | 83.7% | 128% | 108% | 113% | 115% | 78% | 84.6% | 62.9% | 52.3% | 89.1% | 102% | 114% | 143% | 90.9% | 100% | 87.9% | 101% |
| COc1cc2c(c(OC)c1OC)C(=O)CC(c1cccc(NC(=O)c3ccccc3Br)c1)O2 (stereo not given) | 75.8% | 102% | 91.5% | 77.3% | 97.1% | 93% | 109% | 75.9% | 73.1% | 69.6% | 68.4% | 58.2% | 80.1% | 117% | 90% | 108% | 102% | 96.4% | 79.5% | 91.3% |
| C#CCOc1ccc2ncnc(Nc3cccc(NC(=O)CCl)c3)c2c1 | 69.7% | 92.9% | 69.4% | 59.5% | 73.4% | 65.8% | 81.2% | 89.1% | 16.1% | 18.1% | 30.3% | 64.2% | 54.6% | 104% | 82.7% | 113% | -37.7% (active) | 51.3% | 90.5% | 90.8% |
| CCN(CC)c1ccc(N2C(=O)/C(=C/c3cccs3)SC2=S)cc1 | 110% | 92.2% | 91.5% | 73.3% | 92.9% | 94.3% | 89.7% | 71.1% | 83% | 97.9% | 95.4% | 97% | 99.6% | 95.4% | 81.9% | 113% | 99.4% | 101% | 103% | 96.6% |
| CC(C)CCC[C@@H](C)C1CCC2C3CCC4=C/C(=N/OCCN(C)C)CC[C@]4(C)C3CC[C@@]21C (stereo not given in full) | 83.7% | 94.7% | 92.6% | 61.7% | 70.4% | 88.9% | 79.9% | 80.8% | 26.6% | 49.2% | 62.2% | 78.4% | 104% | 83.9% | 88.5% | 93.8% | 48.9% | 89.5% | 83.8% | 89.6% |
| C/C(=C(/c1ccc(Cl)cc1)c1ccc(OCCCN(C)C)cc1)c1ccc(Cl)cc1 | 98.5% | 98.4% | 93.9% | 72.7% | 103% | 104% | 87.3% | 94.8% | 73.3% | 71.7% | -2.36% (active) | 55.6% | 96.1% | 101% | 104% | 120% | 85.7% | 86.3% | 87.1% | 97.7% |
